Data reported in ChEMBL document CHEMBL2218924, “A broad activity screen in support of a chemogenomic map for kinase signalling research and drug discovery” (Biochem J, 2013).

Legend:
[1] = target: T1, Serine/threonine-protein kinase TAO3 (Homo sapiens) (UniProt Q9H2K8); conditions: at 10 µM
T1 sequence (whole entry): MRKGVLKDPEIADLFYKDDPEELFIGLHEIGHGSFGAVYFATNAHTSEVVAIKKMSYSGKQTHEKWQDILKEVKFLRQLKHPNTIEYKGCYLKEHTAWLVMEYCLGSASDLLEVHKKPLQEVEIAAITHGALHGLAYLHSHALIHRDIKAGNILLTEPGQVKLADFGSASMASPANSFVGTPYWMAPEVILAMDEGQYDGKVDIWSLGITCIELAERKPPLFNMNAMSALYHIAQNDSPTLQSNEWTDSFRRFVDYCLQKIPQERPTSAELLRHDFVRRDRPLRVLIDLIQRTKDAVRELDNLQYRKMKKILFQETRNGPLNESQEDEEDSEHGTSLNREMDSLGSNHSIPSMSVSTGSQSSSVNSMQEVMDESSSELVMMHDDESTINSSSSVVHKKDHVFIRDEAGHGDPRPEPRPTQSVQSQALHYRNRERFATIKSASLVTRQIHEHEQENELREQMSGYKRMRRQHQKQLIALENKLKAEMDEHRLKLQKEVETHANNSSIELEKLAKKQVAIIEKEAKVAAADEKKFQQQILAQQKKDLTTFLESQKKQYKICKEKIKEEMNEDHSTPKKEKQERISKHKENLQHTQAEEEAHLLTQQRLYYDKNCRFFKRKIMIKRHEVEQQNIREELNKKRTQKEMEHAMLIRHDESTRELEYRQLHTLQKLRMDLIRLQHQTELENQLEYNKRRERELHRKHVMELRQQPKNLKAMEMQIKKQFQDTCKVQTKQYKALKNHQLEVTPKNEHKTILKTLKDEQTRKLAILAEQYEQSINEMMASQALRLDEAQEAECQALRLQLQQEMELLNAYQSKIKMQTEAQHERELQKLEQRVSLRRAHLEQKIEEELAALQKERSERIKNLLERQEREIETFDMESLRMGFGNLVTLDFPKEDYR

[2] = target: T2, Serine/threonine-protein kinase TBK1 (Homo sapiens) (UniProt Q9UHD2); conditions: at 1 µM
T2 sequence (whole entry): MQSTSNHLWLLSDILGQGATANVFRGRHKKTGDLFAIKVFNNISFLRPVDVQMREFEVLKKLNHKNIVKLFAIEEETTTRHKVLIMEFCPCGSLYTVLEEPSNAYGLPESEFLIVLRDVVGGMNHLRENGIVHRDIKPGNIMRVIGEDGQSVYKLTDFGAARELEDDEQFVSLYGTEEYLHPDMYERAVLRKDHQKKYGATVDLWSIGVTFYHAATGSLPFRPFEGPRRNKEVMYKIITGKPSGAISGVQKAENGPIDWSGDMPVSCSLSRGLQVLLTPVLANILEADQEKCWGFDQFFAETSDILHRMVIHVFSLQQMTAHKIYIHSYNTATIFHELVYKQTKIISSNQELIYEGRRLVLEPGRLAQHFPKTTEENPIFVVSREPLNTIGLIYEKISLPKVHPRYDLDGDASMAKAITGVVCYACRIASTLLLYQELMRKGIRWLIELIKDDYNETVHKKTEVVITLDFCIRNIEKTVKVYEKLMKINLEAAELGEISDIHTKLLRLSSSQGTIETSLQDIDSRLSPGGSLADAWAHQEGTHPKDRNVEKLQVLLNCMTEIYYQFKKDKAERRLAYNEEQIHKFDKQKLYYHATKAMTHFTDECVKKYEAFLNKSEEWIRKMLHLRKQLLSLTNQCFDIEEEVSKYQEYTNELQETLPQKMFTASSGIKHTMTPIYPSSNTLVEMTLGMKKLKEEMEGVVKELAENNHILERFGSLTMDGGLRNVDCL

[3] = target: T2, Serine/threonine-protein kinase TBK1 (Homo sapiens); conditions: at 10 µM
[4] = target: T3, TGF-beta receptor type-1 (Homo sapiens) (UniProt P36897); conditions: at 10 µM
T3 sequence (whole entry): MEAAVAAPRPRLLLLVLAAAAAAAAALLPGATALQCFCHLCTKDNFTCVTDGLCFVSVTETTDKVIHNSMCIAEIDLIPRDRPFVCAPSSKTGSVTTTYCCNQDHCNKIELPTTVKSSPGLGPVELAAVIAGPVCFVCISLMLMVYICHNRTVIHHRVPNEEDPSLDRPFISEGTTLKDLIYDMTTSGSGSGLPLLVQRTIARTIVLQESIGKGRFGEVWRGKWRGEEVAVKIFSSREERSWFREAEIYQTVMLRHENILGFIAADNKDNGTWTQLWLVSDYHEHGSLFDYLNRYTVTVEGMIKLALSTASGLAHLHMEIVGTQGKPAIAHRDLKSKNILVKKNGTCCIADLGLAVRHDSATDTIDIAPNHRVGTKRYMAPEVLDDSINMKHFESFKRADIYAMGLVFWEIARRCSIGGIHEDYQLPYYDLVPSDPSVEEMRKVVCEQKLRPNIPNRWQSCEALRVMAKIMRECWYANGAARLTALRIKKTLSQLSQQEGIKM

[5] = target: T4, Inhibitor of nuclear factor kappa-B kinase subunit alpha (Homo sapiens) (UniProt O15111); conditions: at 1 µM
T4 sequence (whole entry): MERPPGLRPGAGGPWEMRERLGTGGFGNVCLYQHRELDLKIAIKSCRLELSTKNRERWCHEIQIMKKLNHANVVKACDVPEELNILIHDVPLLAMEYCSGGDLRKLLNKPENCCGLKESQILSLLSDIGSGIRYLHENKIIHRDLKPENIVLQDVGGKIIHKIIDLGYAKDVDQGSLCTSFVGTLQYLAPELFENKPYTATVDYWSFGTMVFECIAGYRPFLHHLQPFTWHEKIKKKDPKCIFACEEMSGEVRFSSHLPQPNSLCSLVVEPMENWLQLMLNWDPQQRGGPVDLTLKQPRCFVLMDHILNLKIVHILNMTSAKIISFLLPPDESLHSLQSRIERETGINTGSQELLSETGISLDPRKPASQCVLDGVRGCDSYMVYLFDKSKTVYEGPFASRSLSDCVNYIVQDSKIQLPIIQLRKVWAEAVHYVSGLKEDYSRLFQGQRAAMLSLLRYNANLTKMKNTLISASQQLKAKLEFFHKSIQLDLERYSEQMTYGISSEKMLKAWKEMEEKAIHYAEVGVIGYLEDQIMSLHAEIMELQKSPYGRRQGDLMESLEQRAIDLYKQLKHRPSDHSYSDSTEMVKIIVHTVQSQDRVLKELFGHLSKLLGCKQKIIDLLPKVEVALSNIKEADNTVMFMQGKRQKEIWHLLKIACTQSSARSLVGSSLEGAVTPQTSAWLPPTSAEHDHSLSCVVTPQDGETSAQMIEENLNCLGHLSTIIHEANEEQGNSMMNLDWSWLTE

[6] = target: T4, Inhibitor of nuclear factor kappa-B kinase subunit alpha (Homo sapiens); conditions: at 10 µM
[7] = target: T5, Inhibitor of nuclear factor kappa-B kinase subunit beta (Homo sapiens) (UniProt O14920); conditions: at 1 µM
T5 sequence (whole entry): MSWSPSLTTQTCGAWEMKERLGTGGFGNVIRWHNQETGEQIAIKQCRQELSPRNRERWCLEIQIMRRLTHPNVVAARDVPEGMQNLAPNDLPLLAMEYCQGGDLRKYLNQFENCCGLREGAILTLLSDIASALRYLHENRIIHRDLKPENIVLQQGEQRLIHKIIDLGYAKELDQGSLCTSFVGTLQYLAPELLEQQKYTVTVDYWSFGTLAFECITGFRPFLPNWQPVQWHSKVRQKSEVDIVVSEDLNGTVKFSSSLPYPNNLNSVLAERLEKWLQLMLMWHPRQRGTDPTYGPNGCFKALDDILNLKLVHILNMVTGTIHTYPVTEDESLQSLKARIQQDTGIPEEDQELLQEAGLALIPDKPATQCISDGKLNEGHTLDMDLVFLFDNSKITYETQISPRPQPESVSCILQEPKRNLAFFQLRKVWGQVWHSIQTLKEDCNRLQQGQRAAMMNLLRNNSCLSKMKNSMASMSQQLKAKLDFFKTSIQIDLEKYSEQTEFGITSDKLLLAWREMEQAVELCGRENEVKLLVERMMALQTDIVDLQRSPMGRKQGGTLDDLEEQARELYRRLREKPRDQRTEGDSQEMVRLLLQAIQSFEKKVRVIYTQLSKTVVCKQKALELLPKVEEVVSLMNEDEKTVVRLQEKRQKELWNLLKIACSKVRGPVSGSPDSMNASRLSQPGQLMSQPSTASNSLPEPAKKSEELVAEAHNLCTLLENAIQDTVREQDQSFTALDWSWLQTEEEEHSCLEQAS

## c1ccc(-c2cnc(Nc3ccc(OCCN4CCCC4)cc3)s2)cc1
[1]
  residual activity: 27%
[2]
  residual activity: 70%
[3]
  residual activity: 23%
[4]
  residual activity: 74%
[5]
  residual activity: 77%
[6]
  residual activity: 66%
[7]
  residual activity: 116%
